# Over roughly 33,000 sequences, “E-score (-0.5 to 0.5)” has its median near -0.041; the highest 2% begin near 0.37. The full list was thinned out, with the highest values kept by preference.
# Target: T1, Ecm22 (UniProt Q05958)
# T1 sequence: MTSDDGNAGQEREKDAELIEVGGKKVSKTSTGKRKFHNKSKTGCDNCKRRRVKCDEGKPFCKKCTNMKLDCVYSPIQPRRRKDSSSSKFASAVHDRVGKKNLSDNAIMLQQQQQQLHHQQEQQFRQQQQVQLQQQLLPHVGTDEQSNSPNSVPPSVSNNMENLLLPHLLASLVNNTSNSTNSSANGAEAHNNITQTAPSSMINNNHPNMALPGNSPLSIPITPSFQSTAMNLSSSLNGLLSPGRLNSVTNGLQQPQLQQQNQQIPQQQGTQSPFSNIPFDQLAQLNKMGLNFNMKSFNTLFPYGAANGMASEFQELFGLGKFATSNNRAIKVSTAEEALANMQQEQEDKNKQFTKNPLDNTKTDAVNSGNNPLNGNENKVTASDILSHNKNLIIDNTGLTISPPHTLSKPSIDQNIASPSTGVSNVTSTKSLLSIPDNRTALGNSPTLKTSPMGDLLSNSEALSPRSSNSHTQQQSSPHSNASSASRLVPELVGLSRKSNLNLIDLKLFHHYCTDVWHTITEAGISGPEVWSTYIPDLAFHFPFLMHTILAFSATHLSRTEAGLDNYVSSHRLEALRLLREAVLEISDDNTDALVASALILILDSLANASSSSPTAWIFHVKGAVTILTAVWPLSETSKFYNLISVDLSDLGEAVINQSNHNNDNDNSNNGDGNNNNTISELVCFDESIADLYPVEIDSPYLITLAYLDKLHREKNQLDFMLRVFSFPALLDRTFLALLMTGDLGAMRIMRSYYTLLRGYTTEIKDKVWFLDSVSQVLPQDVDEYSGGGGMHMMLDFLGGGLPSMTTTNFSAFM
# Test: PBM E-score (8-mer binding enrichment) (E-score (-0.5 to 0.5)); higher = stronger / more preferred TF binding
# Settings: protein concentration: 200 nM; construct: GST-full length
# Experimental: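 Universal 'all 10-mer' protein binding microarrays (Agilent AMADID 015681) probed with GST-tagged S. cerevisiae TFs (full-length or DBD) made by in vitro transcription/translation (PURExpress), about 100-200 nM. Bound TF was detected with fluorescent anti-GST. Each ungapped 8-mer (which stands for itself and its reverse complement) is scored by the PBM enrichment score (E-score), a modified Wilcoxon-Mann-Whitney statistic from -0.5 to +0.5, computed with the Universal PBM Analysis Suite. Scale: above 0.35 generally sequence-specific binding.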
row,Sequence,PBM E-score
1,ATTTGAAC,0.0528
2,GGCATCCC,-0.315
3,GACGCCTA,-0.221
4,AGTGGGCG,-0.167
5,AAACCTTA,0.0879
6,TACGATAA,0.408
7,GCTGGCAC,-0.325
8,AATACGGG,0.229
9,TAGAACCA,0.00176
10,GTTAACTA,0.106
11,CTTAACGC,-0.0209
12,GAGTCTAA,-0.115
13,CAGGGCAG,-0.104
14,AAACGATG,0.439
15,TAGTCCGA,0.123
16,AACGACGG,0.444
17,ACATACGG,0.321
18,CCGTCGGA,0.0756
19,ACTCGCAG,0.0817
20,AGTACCCC,-0.0697
21,ATAGTGCC,0.0559
22,CTCGCAAG,0.17
23,CGAACGAC,0.389
24,AACGGCCT,0.225
25,CCGAACGA,0.357

row,Sequence,PBM E-score
1,ATTTCGTG,0.0706
2,GACGAGCA,0.0907
3,AACCCCGT,0.0296
4,GGTATACA,-0.21
5,AAGCGAAC,0.268
6,GGTTACGA,0.381
7,ACGGTACC,0.206
8,AGTGGAAT,-0.0777
9,AACGAGCA,0.46
10,GAAGAAGA,-0.0416
11,CGTTTACA,0.405
12,CCCGAAGA,0.0524
13,ACGAGAAA,0.375
14,CTGCACAA,-0.214
15,AGTACTAT,0.0505
16,GTCGTAAA,0.473
17,ACGACCTA,0.384
18,ACGAACCG,0.368
19,TACGAATA,0.43
20,CCGAGCGA,0.237
21,AAATGCGC,-0.0587
22,AATTTACG,0.303
23,AACGAGTG,0.421
24,ACGTACGG,0.362
25,GACGAATA,0.0261

row,Sequence,PBM E-score
1,CGGTACAA,0.214
2,AGGAGAAA,-0.281
3,GGTTTAAC,0.0725
4,AACCCGAG,0.267
5,ACCGTAAC,0.231
6,ATGAGATG,-0.227
7,GAACGAAC,0.453
8,AGCTCGTA,0.477
9,AGAGGAAG,-0.167
10,AAACGGTC,0.293
11,ACACGGCG,-0.0862
12,CCATCGTA,0.428
13,CACGGCGA,0.0797
14,TGTGTCAA,-0.0896
15,CACGAGGA,0.196
16,ACAACCGC,0.111
17,AACAGTTA,-0.1
18,CCCGTCCG,-0.309
19,GTACGACA,0.48
20,AAGGCGCA,-0.0313
21,AACGACAA,0.41
22,ACCGATAA,0.116
23,CACACATC,-0.226
24,TAGGGAAA,-0.0897
25,CACGAGTC,-0.0272

row,Sequence,PBM E-score
1,ACAATCCT,-0.0917
2,ATTGTAGA,0.0824
3,GGCACAAA,-0.134
4,ACGTATCA,0.281
5,AGCGAGCT,0.309
6,AATCGTTC,0.426
7,ACTTACGG,0.207
8,GAGTACGA,0.426
9,GACCGCGC,0.0551
10,GCCCGTAC,0.396
11,TCGTACGA,0.469
12,CACGATAA,0.00212
13,CCCATTAC,-0.101
14,CTTCGGCC,-0.151
15,CGGATCGA,0.219
16,CCTCGTCC,-0.238
17,AGAACAAA,0.0892
18,ACCGTAGC,0.163
19,TGCGTAAA,0.228
20,TGTACAAA,-0.0698
21,AGTACGTG,0.142
22,TGTACACA,0.0209
23,CTAACCGA,0.372
24,GGTTTATA,0.152
25,AAGCATTC,-0.157

row,Sequence,PBM E-score
1,ACATAGCA,-0.131
2,GTATCGGA,0.199
3,CGTATCAC,0.365
4,ACGAGGAT,0.387
5,CGTTTAGC,0.464
6,CGGTACCA,-0.0083
7,CTGACGTA,0.132
8,AAACCCGA,0.279
9,CCCGTTCA,0.267
10,GTTACGGA,0.233
11,GAGGCGTA,0.155
12,GAAACGGA,0.256
13,GACGAGCC,0.0624
14,GGTCGTCA,0.0226
15,AACCGTAT,0.341
16,ACGTTTCA,0.107
17,AGACAGAA,-0.0147
18,CGCGGCAC,0.0802
19,CAGCTGCA,-0.385
20,GGTTAAAC,0.116
21,GTTCGTTA,0.356
22,CTCCGTAA,0.187
23,CTTACGCC,0.0486
24,ATCGATGA,-0.0837
25,AACGCATT,0.0189

row,Sequence,PBM E-score
1,AAACTGTC,-0.0481
2,CAGTCGGA,-0.067
3,CGGTCGTC,-0.0294
4,AGTACCGA,0.0799
5,CCGCAACG,0.377
6,AAATCGTC,0.127
7,CGCGTTAC,0.159
8,GGCCCGGA,-0.142
9,CCTCGGCA,0.165
10,AGTTCGTG,0.189
11,ATGAACGC,0.118
12,GAAGAAGC,-0.234
13,CGTACCTA,0.441
14,CGATAAAC,0.259
15,CCATCGAA,-0.136
16,CGGTATAG,0.0179
17,AGACGAGC,0.211
18,CAACGACA,0.346
19,AAACTGTG,-0.214
20,ACAGGTCC,-0.142
21,CAGGGTAG,-0.148
22,AGGTCGTA,0.458
23,ATAAACTG,0.0158
24,ACTTCGTG,0.116
25,CGAACGGA,0.24

row,Sequence,PBM E-score
1,TCGAACGA,0.373
2,ACACAGTA,-0.0309
3,ATCGTTCA,0.402
4,AGGTATAA,0.211
5,ACCGTACT,0.285
6,GGTATAAC,0.0372
7,GCCGTAAA,0.366
8,GGGGCTAC,-0.0133
9,CGGGAACG,0.456
10,TTCGACAA,0.0503
11,TGACGAAA,0.061
12,TATACTGA,0.182
13,AAATACGT,0.0932
14,GGGAGAAA,-0.141
15,CAGTACGA,0.423
16,CGTACATC,0.353
17,CTGCGAGC,0.0428
18,CAACGACG,0.351
19,TCTCGTAA,0.438
20,CGTCTAAC,-0.0542
21,AAACGTAT,0.319
22,AAAGAGGT,-0.244
